{"source": "PubChem BioAssay AID1508621", "about": "(National Center for Advancing Translational Sciences (NCATS), 2021)", "note": "Records with an inconclusive call do not appear. A number with no mark means an inactive call. Active and inactive are the calls of the source. Calls follow the shape of the dose curve; as a rule, active = well fitted inhibition curve with a large enough effect; inconclusive = small, poorly fitted or top-dose-only effect; inactive = no such curve, though single readings can be large or run the other way. Potency is read from the fitted curve at half-maximal effect.", "data": [{"assay": "Confirmatory qHTS for Identification of Small Molecule Inhibitors of Huntingtin Promoter Activity; also: nearly all actives have a fitted effect of over 65% in size", "details": "HEK293 HTT promoter firefly luciferase reporter, 24 h; series mostly up to 57.5 µM; activity change, negative = inhibition: at the top concentration", "text": "Assay Provider: Russell L. Margolis M.D.\nDepartment Neurology, Johns Hopkins University School of Medicine, Baltimore, MD\nHuntington's Disease (HD) is a neurodegenerative disorder caused by a CAG repeat expansion in exon 1 of huntingtin (HTT). While there are currently no disease-modifying treatments for HD, recent efforts have focused on development of nucleotide-based therapeutics to lower HTT expression. As an alternative to siRNA or oligonucleotide methods, we hypothesized that suppression of HTT expression might be accomplished by small molecules that either (1) directly decrease HTT expression by suppressing HTT promoter activity or (2) indirectly decrease HTT expression by increasing the promoter activity of HTT-AS, the gene antisense to HTT that appears to inhibit expression of HTT.\nWe developed and employed a high throughput screen for modifiers of HTT and HTT-AS promoter activity using luminescent reporter HEK293 cells; of the 52,041 compounds tested, we identified 898 replicable hits. We used a rigorous stepwise approach to assess compound toxicity and the capacity of the compounds to specifically lower huntingtin protein in 5 different cell lines, including HEK293 cells, HD lymphoblastoid cells, mouse primary neurons, HD iPSCs differentiated into cortical-like neurons, and HD hESCs. We found no compounds which were able to lower huntingtin without lowering cell viability in all assays, though the potential efficacy of a few compounds at non-toxic doses could not be excluded.\nSEQUENCE No. (1, 2, 3, etc.); […] (e.g., Cells, Incubation, Reagent, etc.); VALUE and DESCRIPTION.\n1; Reagent; 4 uL; 2,500 Hek293 luciferase reporter cells per wells\n3; Compound; 23 nL; Control inhibitor / compound library\n5; Reagent; 2.5 uL; Firefly Luc reagent; Dual-Glo Luciferase Reporter Assay System (Promega)\n6; Time; 10 min; room temperature incubation\n7; Detection; Luminescence; FLuc\nNOTES (numbers refer to sequence above)\n1; High-throughput screening, measuring luminescence from a Hek293 luciferase reporter, was performed in 1,536 well white-walled tissue-culture treated plates. 2,500 cells were plated in 4 uL of Opti-MEM per well using a Multidrop Combi Reagent Dispenser (ThermoFisher).\n2; Assay plates were cultured for 24 hours.\n3; Control inhibitor (PTC124; final concentration of 50 uM) and compound library (at final concentrations of 460 nM - 57.5 uM) were added to the assay plate using the Kalypsis Pintool Robotic System equipped with 1536 pinheads.\n4; Cells were then incubated for 24 hours at 37C prior to luminescence measurements.\n5; In all cases, luminescence was measured using the Dual-Glo Luciferase Reporter Assay System (Promega) following the manufacturer's instructions.\n6; Room temperature incubation.\n7; Luminescence signal was obtained using the PerkinElmer ViewLux plate reader. Results were normalized to vehicle control (0% activity) and zero RLU (-100% activity).", "values": [{"smiles": "CNC(=O)N1N=C(c2ccc(N)cc2)c2cc3c(cc2CC1C)OCO3", "note": "(stereo not drawn)", "activity change, negative = inhibition": "77.4% [at 115 µM]"}, {"smiles": "O=C(N[C@H]1CN2CCC1CC2)c1ccc(Cl)cc1", "activity change, negative = inhibition": "-0.0179%"}, {"smiles": "O=c1c2ccccc2nc(/C=C/c2cccc3ccccc23)n1-c1ccccc1Cl", "activity change, negative = inhibition": "-14.5%"}, {"smiles": "CC(C)N[C@@H]1CCn2c(=O)[nH]c3cccc(c32)[C@@H]1O", "activity change, negative = inhibition": "2.69%"}, {"smiles": "Cc1cccc(-n2c(/C=C\\c3cccc(Br)c3)nc3ccccc3c2=O)c1", "activity change, negative = inhibition": "-13.2%"}, {"smiles": "Cc1ccccc1Cn1cccc(C(=O)Nc2nc3ccccc3s2)c1=O", "Potency": "12 µM (active)"}, {"smiles": "CC(C)(O)C=CC(=O)[C@](C)(O)[C@H]1[C@H](O)C[C@]2(C)[C@@H]3CC=C4[C@@H](C=C(O)C(=O)C4(C)C)[C@]3(C)C(=O)C[C@@]12C", "Potency": "0.757 µM (active)"}, {"smiles": "COc1ccc(-n2c(/C=C\\c3ccccc3F)nc3ccccc3c2=O)cc1OC", "activity change, negative = inhibition": "-14.4%"}, {"smiles": "Nc1c(C(=O)Nc2ccc(Cl)c(C(F)(F)F)c2)sc2nc3c(cc12)N1CCC3CC1", "Potency": "12 µM (active)"}, {"smiles": "CCOc1ccc(NC(=O)c2cccn(Cc3cccc(Cl)c3)c2=O)cc1", "activity change, negative = inhibition": "-21%"}, {"smiles": "Cc1ccc(-n2c(/C=C/c3ccc(Br)s3)nc3ccccc3c2=O)cc1", "activity change, negative = inhibition": "-18.3%"}, {"smiles": "CCN(CC)C(=O)N[C@@H]1C=C2c3cccc4[nH]cc(c34)C[C@@H]2N(C)C1", "activity change, negative = inhibition": "-14.5%"}, {"smiles": "CCCCc1ccc(NC(=O)c2cccn(Cc3ccc(Cl)cc3)c2=O)cc1", "activity change, negative = inhibition": "-27.8%"}]}]}
